Assay results from ChEMBL document CHEMBL4513160, “CO-ADD screening of MMV (CH) - Small Polar Library”.
In all, about 23,000 compounds went through this assay and about 30 (0.1%) showed an effect of 50% or more. The entries come from a sample that favours strong results as a whole. Potency and affinity values are given separately.

Test system: Pseudomonas aeruginosa
Conditions: Concentration 300 ug.mL-1; ASSAY_TEST Inhibition of Bacterial Growth; detection method Absorption (OD600); MEDIA CAMHB; plate type 384well; NBS; CORNING #3640; time 18 hr

Structure (SMILES) | Inhibition [%]
CCc1ccc(C2CNCCO2)cc1 (stereo unspecified) | 46.05
